Values joined by “and” are separate entries in the source; they are usually repeats but may differ in a detail not shown here. Identical values can stand only once. Active and inactive are the calls of the source. How the calls were made is not given here.
system: Aerobactin synthetase IucA (Klebsiella pneumoniae hvKP1); experiment: IucA enzyme inhibition, primary screen, biochemical, Spectrum library (AID 1346200); settings: malachite green pyrophosphate, A620, at 8 µM, hits give low values;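 further: 100% = wells without compound and 0% = wells lacking enzyme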

**Q.** How did the activity remaining turn out when `COc1cc2ccc(=O)oc2c(O)c1O` was run?
**A.** The activity remaining was 112% (inactive).

**Q.** Which activity remaining does the source give for `CC1(C)C2CC[C@]3(C)C(C(=O)C=C4[C@@H]5C[C@@](C)(C(=O)O)CC[C@]5(C)CC[C@]43C)[C@@]2(C)CC[C@@H]1O` (stereo not given in full) here?
**A.** Its activity remaining is 126% (inactive).

**Q.** With `Cc1ccc(C)c(OCCCC(C)(C)C(=O)O)c1` as the compound, how does the activity remaining read?
**A.** Its activity remaining is 116% (inactive).

**Q.** With `COc1cc2nc(N(C)CCCNC(=O)C3CCCO3)nc(N)c2cc1OC` (stereo not given) as the compound, how does the activity remaining read?
**A.** The activity remaining was 120% (inactive).

**Q.** `Cc1cc(O)c2c(c1O)C(=O)c1c(O)cc(C)c(O)c1C2=O` was tested. Which activity remaining did it give?
**A.** The activity remaining was 100% (inactive).

**Q.** For `CN(C)CCC(c1ccc(Br)cc1)c1ccccn1` (stereo not given), which activity remaining is on record?
**A.** The activity remaining was 123% (inactive) and 96.1% (inactive).

**Q.** With `CC[C@H](/C=C/C(C)C1CCC2C3CCC4=CC(=O)CC[C@]4(C)C3CC[C@]12C)C(C)C` (stereo not given in full) as the compound, how does the activity remaining read?
**A.** The activity remaining was 101% (inactive).

**Q.** How did the activity remaining turn out when `CC(=O)Oc1ccc(C(c2ccc(OC(C)=O)cc2)c2ccccn2)cc1` was run?
**A.** Its activity remaining is 82.7% (inactive).

**Q.** How did the activity remaining turn out when `C=C1c2cccc(O)c2C(O)=C2C(=O)[C@]3(O)C(O)=C(C(N)=O)C(=O)[C@@H](N(C)C)[C@@H]3[C@@H](O)[C@H]12` was run?
**A.** Its activity remaining is 111% (inactive).

**Q.** `C[C@H]1C(=O)CCC2[C@]3(C)CC[C@@]4(C)C5CC(C)(C)CC[C@]5(C)CC[C@]4(C)C3CC[C@@]21C` (stereo not given in full) was tested. Which activity remaining did it give?
**A.** The activity remaining was 105% (inactive).

**Q.** With `Cc1ccc(-c2cc(C(F)(F)F)nn2-c2ccc(S(N)(=O)=O)cc2)cc1` as the compound, how does the activity remaining read?
**A.** Its activity remaining is 95% (inactive).

**Q.** `CC[C@@H]1OC(=O)C[C@@H](O)[C@H](C)[C@@H](O[C@@H]2O[C@H](C)[C@@H](O)[C@H](N(C)C)[C@H]2O)[C@@H](CCN2C[C@H](C)C[C@H](C)C2)C[C@@H](C)C(=O)/C=C/C(C)=C\[C@@H]1CO[C@@H]1O[C@H](C)[C@@H](O)[C@@H](OC)[C@H]1OC` was tested. Which activity remaining did it give?
**A.** The activity remaining was 112% (inactive).

**Q.** With `COc1ccc(-c2cc(=O)c3ccccc3o2)cc1` as the compound, how does the activity remaining read?
**A.** Its activity remaining is 114% (inactive).

**Q.** With `C=C1CCC(C2CC(=O)OC2=O)C(=O)CCC2C1CC2(C)C` (stereo not given) as the compound, how does the activity remaining read?
**A.** The activity remaining was 111% (inactive).

**Q.** `CCCOc1ccc2nc(NC(=O)OC)[nH]c2c1` was tested. Which activity remaining did it give?
**A.** The activity remaining was 98.2% (inactive).

**Q.** How did the activity remaining turn out when `C=C[C@@]1(C)CC(=O)[C@@]2(O)[C@](C)(O1)[C@@H](OC(C)=O)[C@@H](O)C1C(C)(C)CC[C@H](O)[C@@]12C` (stereo not given in full) was run?
**A.** Its activity remaining is 82.4% (inactive).

**Q.** `CCC(C)C(=O)O[C@@H]1C[C@@]2(C)[C@H](c3ccoc3)OC(=O)CC23OC2(C)OC34[C@H](OC(=O)C(C)C)[C@@]3(O)[C@@H](OC(=O)C5(C)OC5C)[C@@]5(C)C[C@]3(O)[C@@](C)([C@H]5CC(=O)OC)C14O2` (stereo not given in full) was tested. Which activity remaining did it give?
**A.** Its activity remaining is 112% (inactive).

**Q.** For `CCOC(=O)C1=C(O)C(=O)N(Cc2ccccc2)C1`, which activity remaining is on record?
**A.** Its activity remaining is 96.2% (inactive).

**Q.** Which activity remaining does the source give for `COc1ccc(C(=O)/C=C/c2ccccc2)cc1` here?
**A.** The activity remaining was 106% (inactive).

**Q.** Which activity remaining does the source give for `CC1=C(C/C=C(\C)CCC[C@H](C)CCC[C@H](C)CCCC(C)C)C(=O)c2ccccc2C1=O` here?
**A.** The activity remaining was 114% (inactive).

**Q.** For `COc1ccc(C(C)=O)c(O)c1`, which activity remaining is on record?
**A.** The activity remaining was 83.8% (inactive).

**Q.** With `CCCCc1nc(Cl)c(CO)n1Cc1ccc(-c2ccccc2-c2nn[nH]n2)cc1` as the compound, how does the activity remaining read?
**A.** Its activity remaining is 110% (inactive).

**Q.** How did the activity remaining turn out when `CC1(C)C=Cc2c(cc3occ(-c4ccc5c(c4)OCO5)c(=O)c3c2O)O1` was run?
**A.** The activity remaining was 118% (inactive).

**Q.** `COc1ccc(-c2coc3cc(OC)cc(OC)c3c2=O)cc1` was tested. Which activity remaining did it give?
**A.** The activity remaining was 103% (inactive).

**Q.** For `C[C@@H](N)CO`, which activity remaining is on record?
**A.** The activity remaining was 106% (inactive).

**Q.** Which activity remaining does the source give for `CCc1ccc2c(O)c3c(cc2c1C(=O)OC)C(=O)c1c(O)ccc(O)c1C3=O` here?
**A.** The activity remaining was 115% (inactive).

**Q.** With `COc1cc(/C=C/C(=O)/C=C(O)/C=C/c2ccc(O)c(OC)c2)ccc1O` as the compound, how does the activity remaining read?
**A.** Its activity remaining is 103% (inactive).

**Q.** `CN(CCOc1ccc(CC2SC(=O)NC2=O)cc1)c1ccccn1` (stereo not given) was tested. Which activity remaining did it give?
**A.** Its activity remaining is 113% (inactive).

**Q.** `COc1ccc2c(c1)OCc1c-2oc2cc(OC)ccc12` was tested. Which activity remaining did it give?
**A.** Its activity remaining is 90.7% (inactive).

**Q.** With `CC(=O)N[C@@H](Cc1c[nH]c2ccccc12)C(=O)O` as the compound, how does the activity remaining read?
**A.** Its activity remaining is 110% (inactive).

**Q.** How did the activity remaining turn out when `CC(C)=CCOc1cc2oc(=O)ccc2cc1O` was run?
**A.** The activity remaining was 109% (inactive).

**Q.** With `c1coc(CNc2ncnc3nc[nH]c23)c1` as the compound, how does the activity remaining read?
**A.** Its activity remaining is 116% (inactive).

**Q.** `Cc1ccc(S(=O)(=O)NC(=O)NN2CC3CCCC3C2)cc1` (stereo not given) was tested. Which activity remaining did it give?
**A.** The activity remaining was 121% (inactive).

**Q.** With `NCCCC[C@H](N[C@@H](CCc1ccccc1)C(=O)O)C(=O)N1CCC[C@H]1C(=O)O` as the compound, how does the activity remaining read?
**A.** Its activity remaining is 114% (inactive).

**Q.** How did the activity remaining turn out when `C/C1=C\CCC(=O)C2CC(C)(C)C2CC1` (stereo not given) was run?
**A.** The activity remaining was 105% (inactive).

**Q.** With `CCn1cc(C(=O)O)c(=O)c2cnc(N3CCCC3)nc21` as the compound, how does the activity remaining read?
**A.** Its activity remaining is 105% (inactive).

**Q.** For `CC(C)(CO)C(O)C(=O)NCCCO` (stereo not given), which activity remaining is on record?
**A.** Its activity remaining is 118% (inactive).

**Q.** For `C[C@H](CCC(=O)O)[C@H]1CCC2C3C(CC[C@@]21C)[C@@]1(C)CC[C@@H](O)C[C@H]1C[C@@H]3O` (stereo not given in full), which activity remaining is on record?
**A.** Its activity remaining is 105% (inactive).

**Q.** For `CC(C(=O)O)c1cccc(Oc2ccccc2)c1` (stereo not given), which activity remaining is on record?
**A.** Its activity remaining is 118% (inactive).

**Q.** `CCN(CC)CCOC(=O)C(Cc1cccc2ccccc12)CC1CCCO1` (stereo not given) was tested. Which activity remaining did it give?
**A.** The activity remaining was 99.1% (inactive).

Reference: PubChem BioAssay
